This is a sample that favours compounds with a hit; in the whole collection about 21% have one here.
CHX counter: counter-screen hit for Shiga toxin inhibitors, cycloheximide. 300,000 compounds, 12% hits. cell reporter, cycloheximide protein synthesis inhibition counterscreen. AID 2314. max response, %; in the data active = max response mostly above about 13%, no sharp cut-off; inactive = mostly below about 14%; also: read at 38.3 µM for the half of the compounds with a filed dose; 0% is about no effect
NS1 function inh: inhibitors of influenza NS1 protein function. AID 2326. 270,000 compounds, 0.4% hits. Potency, µM (series often up to 46.1 µM), inactives show at the top dose activity, positive = more growth; calls by dose curve; also: potency is read from the fitted curve at half-maximal effect; actives are rising curves; nearly all actives have a fitted effect of over 50% in size
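S. cerevisiae expressing influenza A NS1, grown in glucose, washed, then diluted 1:100 into pH 6.0 -URA galactose medium with 23 nl compound. Growth recovery read as OD600; NS1-free strain serves as control.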
Pf growth 48h: inhibits P. falciparum growth in the first generation, 48 h; Potency, µM (top dose mostly 28.7 µM), for the others: at the top dose activity change, negative = inhibition, actives largely listed as inhibitors; P. falciparum luciferase growth in erythrocytes, 48 h; 310,000 compounds, 5.9% hits; AID 504832; also: potency is read from the fitted curve at half-maximal effect; % is scaled to controls: 0 for no effect and ±100 for the full control effect
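Luminescence readout; reporter = integrated firefly luciferase in P. falciparum. RBC culture at 2% hematocrit, 0.1% parasitemia final, 37 C/5% CO2; decreased signal taken as growth inhibition.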
FBPA Giardia inh: inhibitors of Giardia lamblia fructose-1,6-bisphosphate aldolase. A8B2U2. purified Giardia FBPA. Potency, µM (titrated, usually from 59.6 µM), for inactives: at the highest dose activity, negative = inhibition, actives largely listed as inhibitors. 290,000 compounds, 0.71% hits; also: potency is read from the fitted curve at half-maximal effect; % is scaled to controls: 0 for no effect and ±100 for the full control effect; nearly all actives have a fitted effect of over 55% in size
Target sequence (A8B2U2 whole entry, looked up): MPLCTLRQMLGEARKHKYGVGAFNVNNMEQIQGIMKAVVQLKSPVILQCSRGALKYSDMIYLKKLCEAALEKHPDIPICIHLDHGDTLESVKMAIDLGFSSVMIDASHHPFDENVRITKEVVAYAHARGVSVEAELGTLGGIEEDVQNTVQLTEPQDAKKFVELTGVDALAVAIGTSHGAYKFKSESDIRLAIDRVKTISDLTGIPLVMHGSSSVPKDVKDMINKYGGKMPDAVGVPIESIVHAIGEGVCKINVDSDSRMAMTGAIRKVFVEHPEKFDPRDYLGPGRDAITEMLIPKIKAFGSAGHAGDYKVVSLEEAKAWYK
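Giardia FBPA (40 nM reagent) was preincubated 10 min at RT with compound (up to 57.5 uM final), then substrate plus GAPDH/TPI/NAD/arsenate coupling system with diaphorase/resazurin was added; resorufin fluorescence (525/598 nm) was read after 20 min.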
Shiga toxin inh: inhibitors of Shiga toxin in Vero cells; 290,000 compounds, 9.2% hits; Vero cells, Shiga toxin protein synthesis inhibition reporter; inhibition, % at 38.7 µM; AID 2315; in the data active = inhibition mostly above about 28%, no sharp cut-off; inactive = mostly below about 43%; also: 0% is about no effect
Pf growth 96h: P. falciparum growth inhibition at 96 hours; P. falciparum luciferase reporter growth, 96 h; Potency, µM (series often up to 28.7 µM), without a hit: at the top dose activity change, negative = inhibition, usual class: inhibitors; 320,000 compounds, 6.9% hits; also: potency is read from the fitted curve at half-maximal effect; % is scaled to controls: 0 for no effect and ±100 for the full control effect
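P. falciparum expressing integrated firefly luciferase, in erythrocytes at 2% hematocrit, 0.05% parasitemia, incubated with compounds 96 h at 37 C, 5% CO2. Growth inhibition read as loss of luminescence; two-generation exposure targets delayed-death apicoplast inhibitors.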
* = called active by the depositor; ? = inconclusive; / = not tested or not shown; + = active, no number; [ ] = dose if it differs, or a comment. Unless noted, calls follow the shape of the dose curve; as a rule, active = well fitted curve in the direction sought with a large enough effect; inconclusive = small, poorly fitted or top-dose-only effect, or another doubt; inactive = no such curve, though single readings can be large; an effect the other way counts as inactive or inconclusive.

SMILES | CHX counter | NS1 function inh | Pf growth 48h | FBPA Giardia inh | Shiga toxin inh | Pf growth 96h
O=C(CSc1nnc(-c2ccccc2O)o1)N1CCOCC1 | 26* | 12% | 86% | -5% | 86* | -6%
COCCNC(=O)Cn1nc(-c2ccccc2F)ccc1=O | -4 | 12% | 16% | -2% | -7 | 3.7µM*
COc1cccc(CNC(=O)c2cc3oc4ccccc4c3n2C)c1OC | 8 | -12% | / | -8% | 23 | 9.3µM*
Cc1cc(Cl)ccc1NC(=S)NCC(C)C | 1 | 6% | -19% | -1% | 11 | 19%
CCCCC(=O)N1CCN(c2nc3ccc(OCC)cc3s2)CC1 | 13 | -9% | ? | / | -2 | 12µM*
CN1CCCNc2nc3ccccc3nc21 | 35* | -43% | 82% | -21% | 84* | ?
CCC(C)(C)n1nnnc1C(c1ccc(OC)c(OC)c1)N1CCN(c2ccccc2)CC1 (centres undefined) | -3 | -7% | ? | 1% | -12 | 26%
COCCNC(=S)Nc1ccc2[nH]c(=O)[nH]c2c1 | -2 | 0% | 18% | ? | -7 | 16%
O=C(NC1CCCC1)C1CCCN(S(=O)(=O)c2ccc(F)cc2)C1 (centres undefined) | -4 | 3% | -17% | 0% | 4 | ?
C=C(C)c1cccc(C(C)(C)NC(=O)Nc2ccc(OC)nc2)c1 | 3 | 17% | ? | -3% | -4 | ?
O=C(NCc1ccc(Cl)cc1)c1ccc(-n2cccn2)nc1 | -6 | / | 162% | 4% | -15 | 29%
CC/C(=C(\c1ccc(O)cc1)c1ccc(OCCN(C)C)cc1)c1ccccc1 | -12 | -34% | / | 6% | -22 | /
CC1CCC2(CC1)NC(=O)N(CC(=O)NC(C)c1ccc(F)c(F)c1)C2=O (centres undefined) | / | / | ? | / | / | -7%
CCN(CC)C1CCN(C(=O)c2ccc3nc(Cc4ccc(OC)cc4)oc3c2)C1 (centres undefined) | -3 | 8% | ? | 0% | -6 | ?
Cc1ccc(Cn2cccc(-c3nc4ccccc4s3)c2=O)cc1 | 43* | 4% | 32% | -3% | 70* | 77%
Cc1ccc(-c2csc3ncnc(N4CCN(S(=O)(=O)c5cccs5)CC4)c23)cc1 | / | / | 6.6µM* | / | / | ?
CCOC(=O)c1nn(-c2ccc3c(c2)OCCO3)cc1O | 40* | / | 225% | -1% | 84* | 345%
O=C(CSc1nc2ccccc2c(=O)n1-c1ccccc1)NCc1ccco1 | 42* | -16% | 0% | -3% | 41 | -2%
CCc1nnc(NC(=O)CSc2nc(C)c3c(c2C#N)CCCC3)s1 | 64* | -10% | 81% | -1% | 56* | -9%
Cc1cc(C=C2C(=O)N(C)C(=S)N(C)C2=O)c(C)n1-c1ccncc1 | -3 | 3% | 75% | -8% | -5 | -1%
COc1ccccc1NC(=S)N(Cc1ccco1)Cc1cc2cc(C)c(C)cc2[nH]c1=O | -1 | 16% | 13µM* | -2% | -10 | 2.1µM*
COc1ccccc1N1CCN(C2CCCN(Cc3cccc(O)c3)C2)CC1 (centres undefined) | 0 | -9% | ? | 5% | -3 | 1.2µM*
CCOC(=O)CSc1nc2ccccc2c(=O)n1CCCCCC(=O)NCc1ccco1 | 7 | 5% | 12µM* | 0% | -6 | 33%
Oc1ccc(-c2cc(-c3ccc(O)cc3)nc(-c3ccccc3)n2)cc1 | -4 | 9% | 4%[0.00184 µM] | -8% | -8 | 5.9µM*
CC/C=C\C/C=C\C/C=C\C/C=C\C/C=C\CCC(=O)O[C@H](COCCCCCCCCCCCCCCCC)COP(=O)([O-])OCC[N+](C)(C)C | / | / | / | 2% | / | /
SMILES | CHX counter | NS1 function inh | Pf growth 48h | FBPA Giardia inh | Shiga toxin inh | Pf growth 96h
Cc1cccc(Nc2cc(Cl)nc(SCC(=O)O)n2)c1C | / | -4% | -7% | ? | / | ?
O=C(/C=C/c1ccco1)Nc1ccc(F)cc1 | / | / | 88% | / | / | 159%
O=C(NNC(=O)c1cc2ccccc2cc1O)c1cccs1 | 45* | -3% | / | -5% | 109* | -19%
C[C@H](N)C(=O)N[C@@H](C)P(=O)(O)O | / | / | -11% | / | / | -3%
COc1ccc(N2CCN(C(=O)c3cc4c(s3)-c3ccccc3OC4)CC2)cc1 | 1 | 3% | 7% | 7% | 26 | 237%
CCOC(=O)C(Oc1ccc2c(-c3ccccc3)cc(=O)oc2c1)c1ccccc1 (centres undefined) | 2 | 20% | ? | 0% | -16 | ?
Cc1ccc(NC(=O)CCn2cc(C(F)(F)F)ccc2=O)cc1 | -4 | 2% | 0% | 3% | -11 | 93%
N/N=C(\c1ccccc1)C12CN3CN(CN(C3)C1)C2 | 5 | 34% | 32% | 20% | -8 | 6%
O=C(Nc1cccnc1)c1ccc(F)cc1 | -3 | -4% | 18% | 7% | -8 | 9%
CN(C)C(Cc1ccc(Cl)cc1)C(=O)c1ccccc1 (centres undefined) | 24* | 15% | 4% | -2% | 50* | ?
CCc1ccc(NC(=O)Cc2ccc(-n3cccc3)cc2)cc1 | -6 | 16% | 20% | -1% | -2 | 2.1µM*
CNC(=S)N/N=C(\C)c1ccc(N2CCOCC2)cc1 | 61* | -17% | -4% | ? | 85* | 10µM*
CC(C)N(C(=S)Nc1cccc(C(F)(F)F)c1)C(C)c1ccccn1 (centres undefined) | 15 | / | ? | -16% | 16 | 18%
Cc1ccc(-c2nnc(-c3ccc4c(c3)OCO4)o2)cc1 | 46* | -7% | 110% | -4% | 101* | 0%
O=C(Nc1cccnc1)c1c(F)cccc1F | 7 | 4% | 20% | 6% | 1 | /
CCN1CCN(C(=O)CN2C(=O)COc3ccc(C)cc32)CC1 | -6 | 5% | 22% | / | 26 | 0%
O=C(NCCCc1ccccc1)c1cccs1 | 34* | -13% | 27% | 0% | 55* | 39%
Cc1cc[n+](CC(=O)c2cc3ccccc3oc2=O)cc1 | 60* | ? | 1% | -10% | + | ?
O=C(Nc1cccc(C(F)(F)F)c1)C(=O)N1CCCCC1 | 11* | -1% | 56% | -2% | 24 | ?
COc1ccc(OCC(=O)OC2CCCN(C)C2)cc1 (centres undefined) | 1 | 0% | 34% | -7% | 17 | 15%
CCOc1cc(/C=C2\COc3ccccc3C2=O)cc(Br)c1OCC(=O)N(C)C | 10 | -44% | ? | -9% | 22 | 10µM*
COc1cccc(NC(=O)CN(C)CC(=O)c2c(C)[nH]c3ccccc23)c1 | / | / | ? | / | / | 12µM*
C[n+]1ccc(-c2ccccc2)c2ccccc21 | / | / | 1µM* | / | / | ?
COc1ccc(Nc2c3c(nc4ccccc24)CCC3)c(OC)c1 | -3 | -4% | ? | 7% | -6 | -14%
COc1cccc([C@@H]2Oc3ccc(OC)cc3C[C@H]2OC(=O)N[C@H]2CCCc3ccccc32)c1 | / | / | / | -1% | / | /
O=C(COC(=O)c1ccc[nH]c1=O)NCCc1ccc(F)cc1 | 13 | / | -2% | 2% | 1 | 25%
Cc1ccc(C(=O)N/N=C/C2=Cc3ccccc3OC2C)cc1 (centres undefined) | 10 | -18% | ? | -5% | 11 | ?

Compound activity (PubChem BioAssay)
